SRC1 TRFRET art – TR-FRET artefact, counter-screen to PPARgamma/SRC-1 agonist assay | TR-FRET detection artefact counter-screen, emission ratio; hits give high values | TR-FRET ratio at 8 µM | 99,000 tested, 0.34% active | AID 1051; in the data active = TR-FRET ratio above about 2300
TR-FRET SRC-2 ct – counter-screen for PPARgamma SRC-2 recruitment agonists: TR-FRET artefact | 200,000 tested, 0.4% active | TR-FRET ratio at 8 µM | hits give high values | AID 1049
PPARg SRC-2 ag – agonists of SRC-2 recruitment by human PPARgamma | activation, % at 8 µM | PPARgamma LBD-SRC-2 recruitment, biochemical | AID 1032 | P37231 | 200,000 tested, 0.34% active; in the data active = activation above about 22%
Target sequence (P37231 whole entry, looked up, the tested form may be a part): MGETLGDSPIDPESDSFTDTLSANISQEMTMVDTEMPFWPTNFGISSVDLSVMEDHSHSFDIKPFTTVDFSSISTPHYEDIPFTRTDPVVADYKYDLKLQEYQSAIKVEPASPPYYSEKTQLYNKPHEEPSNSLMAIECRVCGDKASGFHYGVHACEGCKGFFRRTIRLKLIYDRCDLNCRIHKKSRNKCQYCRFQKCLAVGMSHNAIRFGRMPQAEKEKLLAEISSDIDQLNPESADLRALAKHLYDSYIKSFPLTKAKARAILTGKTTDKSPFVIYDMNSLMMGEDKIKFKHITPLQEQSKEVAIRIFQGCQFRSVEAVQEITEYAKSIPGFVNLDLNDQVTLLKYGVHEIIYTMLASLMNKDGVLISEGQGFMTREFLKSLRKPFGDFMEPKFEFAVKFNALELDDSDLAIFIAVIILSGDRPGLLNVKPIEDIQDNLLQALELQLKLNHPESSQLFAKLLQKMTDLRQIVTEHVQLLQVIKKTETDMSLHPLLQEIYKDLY
SRC3 TRFRET art – counter-screen for PPARgamma SRC-3 recruitment agonists: TR-FRET artefact | 99,000 tested, 0.39% active | PPARgamma/SRC-3 format; hits give high values | TR-FRET ratio at 8 µM
PPARg SRC-1 ag – promotes SRC-1 coactivator recruitment by human PPARgamma; P37231; PPARgamma-SRC-1 coactivator recruitment biochemical assay; activation, % at 8 µM; 200,000 tested, 0.41% active; AID 631; in the data active = activation above about 19%
PPARg SRC3 recr – PPARgamma-driven SRC-3 recruitment agonism; P37231; biochemical PPARgamma/SRC-3 coactivator recruitment assay; activation, % at 8 µM; 200,000 tested, 0.26% active; AID 731; in the data active = activation above about 23%
A number is an active result; n = inactive; x = no result shown. Compounds with a hit are over-represented: about 0.84% of the library has one in this group of screens. Rule as the data show it, unless noted: active = TR-FRET ratio above about 2000; inactive = the rest.

SMILES	SRC1 TRFRET art	TR-FRET SRC-2 ct	PPARg SRC-2 ag	SRC3 TRFRET art	PPARg SRC-1 ag	PPARg SRC3 recr
O=C(Nc1ccc(N2CCCCC2)cc1)c1ccccc1	x	n	n	x	19	n
CC1CN(CC(=O)Nc2cc(S(=O)(=O)N3CCCC3)ccc2Cl)CC(C)O1 (centres undefined)	n	2051	n	n	n	n
FC(F)(F)c1ccccc1NC(=S)Nc1cccc(Cl)c1	n	n	n	n	n	n
CCOC(=O)C1=C(O)/C(=C/c2cccc(OC)c2O)N=C1C	n	n	n	2061	n	n
O=S1(=O)N=C(N(Cc2cccs2)c2ccc(O)cc2)c2ccccc21	n	n	n	n	n	n
O=C(COC(=O)c1cccc(S(=O)(=O)N2CCc3ccccc32)c1)Nc1ncc(Cl)cc1Cl	n	n	n	n	n	n
O=C(CSCC(=O)N1CCCCC1)Nc1nc(-c2ccccc2)c(-c2ccccc2)s1	n	n	n	2244	n	n
CSc1nc2ccc(NS(=O)(=O)c3cccc(Cl)c3Cl)cc2s1	n	n	n	n	n	n
c1csc(Cc2nn3c(-c4n[nH]c5c4CCC5)nnc3s2)c1	x	n	n	x	20	n
O=C(CSc1nnc(-c2ccc(F)cc2)c2ccccc12)Nc1cccc(Cl)c1	2670	2527	n	3308	n	n
OCCN=C1CCCc2c1[nH]c1ccc(Br)cc21	x	n	n	x	19	n
CCN(C(=O)COC(=O)c1cc(-c2ccccc2)nc2ccc(Br)cc12)C1CCS(=O)(=O)C1 (centres undefined)	2327	n	n	2241	n	n
COc1ccc(C(=O)N=c2sc3ccccc3n2C)cc1OC	4952	n	n	n	167.8	n
CC(C)CN1CCNC(=O)C1CC(=O)NCc1cnn(-c2cccc(F)c2)c1 (centres undefined)	n	n	n	n	n	n
COc1ccc(C2C(C(C)=O)=C(O)C(=O)N2c2nc3ccccc3s2)cc1OC (centres undefined)	n	n	n	2067	n	n
CC(=O)c1cccc(NC(=O)c2cc3ccccn3n2)c1	x	n	24	x	n	n
CCOc1ccc(C(C)C)cc1S(=O)(=O)n1ccnc1C	n	n	n	n	n	n
COc1ccc(-c2noc(Cc3cccs3)n2)cc1	x	n	n	x	n	n
O=C(C1=C[C@@H](c2ccc(C(F)(F)F)cc2)C[C@@H](OCCCCO)O1)N1CCN(Cc2ccc3c(c2)OCO3)CC1	n	n	n	n	n	32
CC1(C)CN(c2ccsc2C(=O)O)C1=O	n	n	n	n	n	n
Cc1ccc(S(=O)(=O)c2cn(Cc3ccc(F)cc3)c3cc4c(cc3c2=O)OCO4)cc1	n	n	n	2414	n	n
CSc1nsc(/C=C/Nc2ccc(C(=O)O)cc2)c1C#N	2461	2141	n	2133	n	n
COc1cccc(NC(=S)N(CCCN2CCOCC2)Cc2cn(C)c3ccccc23)c1	n	n	n	n	n	n
Cn1nnc2ccccc2c1=O	n	n	n	n	n	n
COc1ccc(O)c(C(=O)c2cc(C#N)c(=O)n(Cc3ccccc3)c2)c1	n	n	n	n	n	n
SMILES	SRC1 TRFRET art	TR-FRET SRC-2 ct	PPARg SRC-2 ag	SRC3 TRFRET art	PPARg SRC-1 ag	PPARg SRC3 recr
CO/C=C\C=C/c1nnn(-c2ccc(Cl)cc2)n1	n	n	n	n	n	n
Cc1csc(C(C#N)C(=O)c2ccncc2)n1 (centres undefined)	n	2112	31.0	n	n	n
Cc1nonc1OCCNCc1c(C(=O)N2CCCCCCC2)nc2ccc(Cl)cn12	n	n	n	n	n	n
Cc1ccc(S(=O)(=O)N2CCCCC2)cc1NC(=O)CSc1ncnc2ccccc12	n	n	n	n	n	n
COc1ccc(C(=O)NNC(=O)CSc2nnc(-c3cccnc3)n2C)cc1	n	n	n	n	n	n
O=C(CSc1nnnn1Cc1ccccc1)NCC(=O)c1ccccc1	x	n	23	x	n	n
COc1ccccc1OCc1nc2ccccc2[nH]1	x	n	23	x	n	n
c1ccc(-c2oc3ncnc(NCCCN4CCOCC4)c3c2-c2ccccc2)cc1	x	n	n	x	24	n
CCOc1ccc(Br)cc1S(=O)(=O)Nc1cccc(S(=O)(=O)N(C)c2ccccc2)c1	n	n	n	n	n	n
COc1ccc(S(=O)(=O)Nc2nccs2)cc1OC	n	n	n	n	n	n
O=C(C1CC1)N1CCN(S(=O)(=O)c2ccc3c(c2)OCCO3)CC1	n	n	n	n	n	n
CCOc1ccc(N2CCc3c(C)nc(SC)nc32)cc1	n	n	n	n	n	n
Cn1c(-c2ccco2)n[nH]c1=S	n	n	n	n	n	n
O=C(CSc1ccc2ccccc2c1Br)Nc1cccc(S(=O)(=O)NC2=NCCCCC2)c1	n	n	n	2200	n	n
COc1cccc(C(=O)Nc2nc(-c3ccc(S(=O)(=O)N4CCOCC4)cc3)cs2)c1	x	2385	n	x	n	n
Cc1cc(C)nc(/N=c2/ssnc2Cl)c1	x	n	n	x	n	28
O=C(NCCCN1CCCC1=O)c1ccc2c(c1)ncn2C1CCCCC1	n	n	22	n	n	n
CCCCOc1ccc(NC2=NC3(CCCC3)N=C(N)N2)cc1	x	2220	40.7	x	n	n
CCN(CC)c1ccc(/C=c2\sc3nc4ccccc4n3c2=O)c(O)c1	5472	3056	n	4506	n	n
Cc1ccc(OCC(=O)NC(=S)Nc2ccc3c4c(cccc24)CC3)cc1	n	n	n	n	n	n
COc1ccc(-c2cc(-c3cccs3)c(C#N)c(SCC(=O)NCc3ccccc3OC)n2)cc1	x	n	n	x	27.3	n
O=C(C1=C(O)C(=O)N(CC2CCCO2)C1c1cccnc1)c1ccco1 (centres undefined)	x	n	n	x	n	n
CCn1c(CNC(=O)Cc2ccc(OC)cc2)nnc1SCCOc1ccccc1	x	n	n	x	n	n
O=C(CSc1ncnc2c1oc1ccccc12)NCC1CCCO1 (centres undefined)	x	3902	110	x	95	131
C=CCOc1cccc(C2C(C(=O)c3ccc(C)o3)=C(O)C(=O)N2Cc2ccncc2)c1 (centres undefined)	x	2037	n	x	n	n
SMILES	SRC1 TRFRET art	TR-FRET SRC-2 ct	PPARg SRC-2 ag	SRC3 TRFRET art	PPARg SRC-1 ag	PPARg SRC3 recr
O=C(CSc1ncnc2scc(-c3ccccc3)c12)N1CCN(c2ccccc2F)CC1	n	n	n	2200	n	n
COc1cc(C(=O)Nc2nc3ccc4nc(C)sc4c3s2)cc(OC)c1OC	x	n	n	x	n	n
CCCCNC(=O)c1ccc2c(SCC(=O)O)c3c(nc2c1)CCCC3	n	n	n	n	n	n
O=C(O)C1CC=CCC1C(=O)NNc1ccccc1 (centres undefined)	n	n	n	n	n	n
CCOc1ccc2[nH]c(=O)c(C(c3nnnn3C3CCCCC3)N3CCN(C)CC3)cc2c1 (centres undefined)	n	n	n	n	23	n
O=C1c2ccccc2CC1Sc1nnc(-c2ccncc2)o1 (centres undefined)	x	n	n	x	n	n
O=C(NCCCN1CCN(CCCNC(=O)c2cc([N+](=O)[O-])ccc2Cl)CC1)c1cc([N+](=O)[O-])ccc1Cl	n	n	n	n	n	n
CCOC(=O)CC(=O)CSc1nc(-c2ccccc2)cc(-c2ccccc2)c1C#N	n	2021	n	2399	n	n

Screening data as filed in PubChem BioAssay.
